Laboratory results published in PubChem BioAssay (NCATS).
Where “and” joins values, the source holds several entries; their conditions need not be identical. Identical values can stand only once. Inconclusive results are not listed. A call without a number means that no potency is given here. Calls of active or inactive are those of the source. Unless noted, calls come from the whole dose curve; as a rule, active = well fitted curve in the direction sought with a large enough effect; inconclusive = small, poorly fitted or top-dose-only effect, or another doubt; inactive = no such curve, though single readings can be large; an effect the other way counts as inactive or inconclusive.

What was measured:
[1] = Cell Viability - LYMP1-003 - Assay at 24 hr (AID 963)
How it was run: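 Human lymphoblastoid LYMP1-003 cells (2500/well) were rested 5 hr at 37 C, then exposed to compounds in complete medium for 24 hr at 37 C. Cellular ATP was quantified by CellTiter-Glo luminescence, and AC50 values came from Hill fits of concentration-response data.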

[2] = Cell Viability - LYMP1-003 - Assay at 40 hr (AID 964); note: series mostly up to about 92 µM; nearly all actives have a fitted effect of over 60% in size
How it was run: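 Human lymphoblastoid LYMP1-003 cells, 2500/well in complete medium, rested 5 hr at 37 C, then exposed to compounds for 40 hr at 37 C. Viability read as intracellular ATP by CellTiter-Glo luminescence; AC50 from Hill fits of concentration-response data.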

[3] = Cell Viability - LYMP2-003 (AID 965);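 note: cells exposed to compounds for 24 h before reading; nearly all actives have a fitted effect of over 50% in size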
How it was run: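 Seed 2500 lymphoblastoid cells/well; incubate 5 hr, 37 C; add compounds; incubate 24 hr, 37 C; add CellTiter-Glo, 30 min RT; read luminescence. AC50 from Hill fit.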

[4] = Cell Viability - LYMP2-005 (AID 967); note: series mostly up to about 92 µM
How it was run: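 Acute cytotoxicity is scored as a concentration-dependent drop in intracellular ATP in human lymphoblastoid LYMP2-005 cells after 24 h compound treatment. ATP is quantified by luciferase luminescence, and AC50 is derived by Hill-equation modelling.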

[5] = Cell Viability - LYMP2-009 (AID 968); note: series mostly up to about 92 µM; nearly all actives have a fitted effect of over 55% in size
[6] = Cell Viability - LYMP2-011 (AID 969); note: nearly all actives have a fitted effect of over 60% in size
How it was run: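 Human lymphoblastoid cells (2500/well) were plated in complete medium, preincubated 5 hr at 37 C, then exposed to compounds for 24 hr at 37 C. Intracellular ATP was read by CellTiter-Glo luminescence, and AC50 came from Hill-equation concentration-response fits.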

[7] = Cell Viability - LYMP2-013 (AID 970); note: series mostly up to about 92 µM; nearly all actives have a fitted effect of over 55% in size
How it was run: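 Human lymphoblastoid cells, 2500/well, were preincubated 5 hr at 37 C, then treated with compounds for 24 hr at 37 C in complete medium. Intracellular ATP was read by CellTiter-Glo luminescence; AC50 from Hill-equation fits of concentration-response data.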

[8] = Cell Viability - LYMP2-017 (AID 972); note: series mostly up to about 92 µM; nearly all actives have a fitted effect of over 55% in size
How it was run: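 Human lymphoblastoid cells (2500/well) were seeded in complete medium, held 5 hr at 37 C, then exposed to compounds for 24 hr at 37 C. Intracellular ATP was read by CellTiter-Glo luminescence after 30 min at room temperature, with AC50 values from Hill-equation fits.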

[9] = Cell Viability - LYMP2-019 (AID 973); note: nearly all actives have a fitted effect of over 55% in size
How it was run: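 Human lymphoblastoid cells were seeded at 2500 cells/well, preincubated 5 hr at 37 C, then exposed to compounds for 24 hr at 37 C in complete medium. Intracellular ATP was measured by CellTiter-Glo luminescence; AC50 from Hill fits.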

[10] = Cell Viability - LYMP2-021 (AID 974)
How it was run: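 Human lymphoblastoid cells (2500/well) were preincubated 5 hr at 37 C, then exposed to compounds for 24 hr at 37 C in complete medium. Intracellular ATP was read by CellTiter-Glo luminescence; AC50 came from Hill-equation fits of concentration-response data.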

[11] = Cell Viability - LYMP2-025 (AID 976); note: series mostly up to about 92 µM
How it was run: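 Human lymphoblastoid LYMP2-025 cells (2500/well) were pre-incubated 5 hr at 37 C, then treated with compounds for 24 hr at 37 C in complete medium. Viability was read as intracellular ATP by CellTiter-Glo luminescence; AC50 from Hill fits.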

[12] = Cell Viability - LYMP2-002 (AID 977);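 note: series mostly up to about 92 µM; compound exposure lasted 24 h at 37 °C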
How it was run: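 Human lymphoblastoid LYMP2-002 cells, 2500 per well, exposed to compounds for 24 h at 37 C in complete medium; viability read as intracellular ATP by CellTiter-Glo luminescence, AC50 from Hill fits.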

[13] = Cell Viability - LYMP2-006 (AID 978); note: series mostly up to about 92 µM; nearly all actives have a fitted effect of over 60% in size
How it was run: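 Cells are seeded at 2500 per well and rested 5 hr at 37 C. Compounds are added across a concentration series for 24 hr at 37 C, after which ATP is quantified by luciferase luminescence.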

[14] = Cell Viability - LYMP2-007 (AID 979);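 note: cells exposed to compound for 24 h before reading; nearly all actives have a fitted effect of over 60% in size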
How it was run: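 Human lymphoblastoid cells (2500/well) were plated in complete medium, incubated 5 hr at 37 C, then exposed to compounds for 24 hr at 37 C. Intracellular ATP was read by CellTiter-Glo luminescence after 30 min at room temperature; AC50 from Hill fits.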

[15] = Cell Viability - LYMP2-008 (AID 980); note: nearly all actives have a fitted effect of over 60% in size
How it was run: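 Human lymphoblastoid cells (2500/well) were plated, held 5 hr at 37 C, then exposed to compounds for 24 hr at 37 C in complete medium. Intracellular ATP was read by CellTiter-Glo luminescence; AC50 from Hill-fitted concentration-response.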

[16] = Cell Viability - LYMP2-010 (AID 981); note: nearly all actives have a fitted effect of over 55% in size
How it was run: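 Human lymphoblastoid LYMP2-010 cells (2500/well) were preincubated 5 hr at 37 C, then exposed to compounds for 24 hr at 37 C in complete medium. Intracellular ATP was measured by CellTiter-Glo luminescence after 30 min at room temperature; AC50 from Hill-fitted concentration-response.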

[17] = Cell Viability - LYMP2-012 (AID 982)
[18] = Cell Viability - LYMP2-014 (AID 983); note: series mostly up to about 92 µM; nearly all actives have a fitted effect of over 50% in size
How it was run: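 Human lymphoblastoid cells (2500/well) were pre-incubated 5 hr at 37 C, then exposed to compounds in complete medium for 24 hr at 37 C. Intracellular ATP was read by CellTiter-Glo luminescence after 30 min at room temperature; AC50 from Hill fits.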

[19] = Cell Viability - LYMP2-016 (AID 984); note: nearly all actives have a fitted effect of over 55% in size
How it was run: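 Cells were seeded at 2500 per well and rested 5 hr before a 24 hr compound exposure at 37 C. Viability was then gauged as cellular ATP by luciferase luminescence, with AC50 values fitted to the Hill equation.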

[20] = Cell Viability - LYMP2-018 (AID 985); note: nearly all actives have a fitted effect of over 50% in size
How it was run: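 Human lymphoblastoid cells (2500/well) were pre-incubated 5 hr at 37 C, then exposed to compounds for 24 hr at 37 C in complete medium. Viability was read as intracellular ATP by CellTiter-Glo luminescence; AC50 values came from Hill-equation fits.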

[21] = Cell Viability - LYMP2-020 (AID 986)
How it was run: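 Human lymphoblastoid cells, 2500/well, were pre-incubated 5 hr at 37 C, then exposed to compounds for 24 hr at 37 C in complete medium. Intracellular ATP was read by CellTiter-Glo luminescence, and AC50 was derived by Hill fitting of concentration-response data.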

[22] = Cell Viability - LYMP2-022 (AID 987); note: nearly all actives have a fitted effect of over 55% in size
How it was run: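 Human lymphoblastoid cells, 2500/well, preincubated 5 hr at 37 C, then exposed to compounds over a concentration range for 24 hr at 37 C in complete medium. Viability read as intracellular ATP by CellTiter-Glo luminescence after 30 min at room temperature; AC50 from Hill fits.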

[23] = Cell Viability - LYMP2-024 (AID 988); note: nearly all actives have a fitted effect of over 60% in size
How it was run: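 Human lymphoblastoid cells (2500/well) in complete medium were preincubated 5 hr at 37 C, then exposed to compounds for 24 hr at 37 C. Intracellular ATP was read by CellTiter-Glo luminescence; AC50 from Hill-equation fits of concentration-response data.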

[24] = Cell Viability - LYMP2-026 (AID 989); note: nearly all actives have a fitted effect of over 50% in size
How it was run: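 Human lymphoblastoid cells (2500/well) in complete medium were preincubated 5 hr at 37 C, then exposed to compounds for 24 hr at 37 C. Cellular ATP was read by CellTiter-Glo luminescence; AC50 from Hill-equation fits of concentration-response data.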

[25] = Cell Viability - LYMP1-002 - Assay at 24 hr (AID 993)
How it was run: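 Human lymphoblastoid LYMP1-002 cells, 2500/well in complete medium, were treated with compounds for 24 h at 37 C; intracellular ATP was read by CellTiter-Glo luminescence. AC50 values came from Hill-equation fits of qHTS concentration-response data.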

[26] = Cell Viability - LYMP1-002 - Assay at 40 hr (AID 994); note: nearly all actives have a fitted effect of over 60% in size
How it was run: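 Human lymphoblastoid cells, 2500/well in complete medium, were preincubated 5 hr at 37 C, then exposed to compounds for 40 hr at 37 C. Intracellular ATP was read by CellTiter-Glo luminescence after 30 min at room temperature; AC50 from Hill-equation fits.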

[27] = molecular target: Glucocorticoid receptor (Homo sapiens) (UniProt P04150); assay: qHTS assay for small molecule agonists of glucocorticoid receptor signaling (AID 588532; active = well fitted curve in the direction sought with a large enough effect in the signal ratio, with a control signal flat; the % refers to the signal ratio); settings: HeLa MMTV-bla, beta-lactamase ratio, agonist, 18 h; stronger effect = higher value; percent of dexamethasone control, DMSO zero
How it was run: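 HeLa GRE-bla reporter cells; 18 h compound exposure at 37 C; 2 h CCF4 loading at room temperature; fluorescence at 460 and 530 nm; EC50 by Hill equation.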

[28] = qHTS assay for small molecule antagonists of retinoid X receptor alpha signaling (AID 588546; active = well fitted inhibition curve with a large enough effect in the signal ratio, with a control signal flat, not every such curve was filed as active; the % refers to the signal ratio;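 note: cells stimulated with 9-cis-retinoic acid as agonist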); settings: HEK293T RXRa-UAS-bla, beta-lactamase ratio, antagonist mode; measured here: W530 green channel, cytotoxicity proxy
How it was run: (§1)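 Beta-lactamase reporter inhibition, read as CCF4 fluorescence ratio (ex 405, em 460/530 nm) after 2 h at RT. HEK293T UAS-bla cells, 2500/well, were stimulated with 9-cis-RA at 500 or 100 nM final alongside test compound for 18 h at 37 C.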

[29] = molecular target: Retinoic acid receptor RXR-alpha (Homo sapiens) (UniProt P19793); assay: as above; settings: HEK293T RXRa-UAS-bla, beta-lactamase ratio, antagonist mode
How it was run: as §1

[30] = qHTS assay for small molecule disruptors of the mitochondrial membrane potential - 1 hr assay (AID 651754; calls by dose curve; note: nearly all actives have a fitted effect of over 35% in size)
How it was run: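 HepG2 cells, attached overnight at 37C, were exposed to compound or DMSO vehicle for 1 hr at 37C, 5% CO2, then stained with Mito-MPS dye for 30 min. Red aggregate versus green monomer fluorescence reports membrane potential.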

Chain of Retinoic acid receptor RXR-alpha (Homo sapiens) (P19793 whole entry, looked up): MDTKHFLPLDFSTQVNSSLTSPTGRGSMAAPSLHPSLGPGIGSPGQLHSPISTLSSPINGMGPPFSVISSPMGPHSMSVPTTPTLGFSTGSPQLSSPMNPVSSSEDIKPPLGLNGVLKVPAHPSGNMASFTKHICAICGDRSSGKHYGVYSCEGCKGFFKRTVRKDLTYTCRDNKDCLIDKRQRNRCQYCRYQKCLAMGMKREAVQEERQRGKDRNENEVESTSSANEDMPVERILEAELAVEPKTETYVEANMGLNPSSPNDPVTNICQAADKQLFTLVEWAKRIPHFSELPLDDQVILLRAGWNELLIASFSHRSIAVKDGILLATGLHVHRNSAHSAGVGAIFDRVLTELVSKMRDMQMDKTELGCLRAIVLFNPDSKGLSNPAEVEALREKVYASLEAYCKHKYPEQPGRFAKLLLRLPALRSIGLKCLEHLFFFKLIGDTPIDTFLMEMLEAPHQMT
Chain of Glucocorticoid receptor (Homo sapiens) (P04150 whole entry, looked up): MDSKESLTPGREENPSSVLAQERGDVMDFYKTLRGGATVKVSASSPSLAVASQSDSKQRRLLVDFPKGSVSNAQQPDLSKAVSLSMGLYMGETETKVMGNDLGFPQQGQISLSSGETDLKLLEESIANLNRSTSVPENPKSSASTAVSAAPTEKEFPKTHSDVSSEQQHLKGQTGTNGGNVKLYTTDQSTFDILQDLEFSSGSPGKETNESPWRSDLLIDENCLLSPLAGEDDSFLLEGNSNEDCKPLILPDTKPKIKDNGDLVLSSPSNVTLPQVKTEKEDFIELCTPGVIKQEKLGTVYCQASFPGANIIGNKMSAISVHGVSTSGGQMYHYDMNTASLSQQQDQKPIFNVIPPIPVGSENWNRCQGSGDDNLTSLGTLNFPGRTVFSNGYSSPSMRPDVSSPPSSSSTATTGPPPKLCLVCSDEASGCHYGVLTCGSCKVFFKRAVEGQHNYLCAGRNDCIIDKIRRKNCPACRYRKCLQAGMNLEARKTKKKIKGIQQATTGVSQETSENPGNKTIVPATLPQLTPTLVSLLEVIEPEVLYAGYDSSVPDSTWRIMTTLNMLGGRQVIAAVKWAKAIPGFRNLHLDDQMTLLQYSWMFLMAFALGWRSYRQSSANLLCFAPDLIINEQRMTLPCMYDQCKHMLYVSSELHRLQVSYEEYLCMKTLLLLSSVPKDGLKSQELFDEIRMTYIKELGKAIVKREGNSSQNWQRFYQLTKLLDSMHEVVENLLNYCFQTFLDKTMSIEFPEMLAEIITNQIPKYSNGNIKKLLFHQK

**Q.** For C[C@H](CCC(=O)O)[C@H]1CC[C@H]2[C@@H]3CC[C@@H]4C[C@H](O)CC[C@]4(C)[C@H]3CC[C@]12C, which Potency [1] is on record?
**A.** inactive

**Q.** What about the Potency [2] of the same compound?
**A.** inactive

**Q.** And the Potency [3]?
**A.** inactive

**Q.** And the Potency [4]?
**A.** inactive

**Q.** What about the Potency [5] of the same compound?
**A.** inactive

**Q.** And the Potency [6]?
**A.** inactive

**Q.** What about the Potency [7] of the same compound?
**A.** inactive

**Q.** And the Potency [8]?
**A.** inactive

**Q.** And the Potency [9]?
**A.** inactive

**Q.** And the Potency [10]?
**A.** inactive

**Q.** And the Potency [11]?
**A.** inactive

**Q.** What about the Potency [12] of the same compound?
**A.** inactive

**Q.** What about the Potency [13] of the same compound?
**A.** inactive

**Q.** And the Potency [14]?
**A.** inactive

**Q.** And the Potency [15]?
**A.** inactive

**Q.** What about the Potency [16] of the same compound?
**A.** inactive

**Q.** What about the Potency [17] of the same compound?
**A.** inactive

**Q.** What about the Potency [18] of the same compound?
**A.** inactive

**Q.** And the Potency [19]?
**A.** inactive

**Q.** What about the Potency [20] of the same compound?
**A.** inactive

**Q.** What about the Potency [21] of the same compound?
**A.** inactive

**Q.** And the Potency [22]?
**A.** inactive

**Q.** And the Potency [23]?
**A.** inactive

**Q.** And the Potency [24]?
**A.** inactive

**Q.** And the Potency [25]?
**A.** inactive

**Q.** And the Potency [26]?
**A.** inactive

**Q.** What about the activation [27] of the same compound?
**A.** -9.27% (inactive) and -13.3% (inactive)

**Q.** And the max response [28]?
**A.** 21.6% and 12.2%

**Q.** And the max response [29]?
**A.** -5.6% (inactive) and -21.5% (inactive)

**Q.** And the Potency [30]?
**A.** inactive
